FLuc counter – counter-screen for miR-21 project: firefly luciferase inhibitors or activators; P08659; purified FLuc, Km substrates, luminescence inhibition; Potency, µM (titrated, usually from 57.5 µM), for inactives: at the highest dose activity change, negative = inhibition, most hits filed as inhibitors; hit rate 6.9% among 360,000; AID 588342;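 further: plate controls were vehicle for no effect and reference inhibitor for full effect; nearly all actives have a fitted effect of over 55% in size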
Target sequence (P08659 whole entry, looked up): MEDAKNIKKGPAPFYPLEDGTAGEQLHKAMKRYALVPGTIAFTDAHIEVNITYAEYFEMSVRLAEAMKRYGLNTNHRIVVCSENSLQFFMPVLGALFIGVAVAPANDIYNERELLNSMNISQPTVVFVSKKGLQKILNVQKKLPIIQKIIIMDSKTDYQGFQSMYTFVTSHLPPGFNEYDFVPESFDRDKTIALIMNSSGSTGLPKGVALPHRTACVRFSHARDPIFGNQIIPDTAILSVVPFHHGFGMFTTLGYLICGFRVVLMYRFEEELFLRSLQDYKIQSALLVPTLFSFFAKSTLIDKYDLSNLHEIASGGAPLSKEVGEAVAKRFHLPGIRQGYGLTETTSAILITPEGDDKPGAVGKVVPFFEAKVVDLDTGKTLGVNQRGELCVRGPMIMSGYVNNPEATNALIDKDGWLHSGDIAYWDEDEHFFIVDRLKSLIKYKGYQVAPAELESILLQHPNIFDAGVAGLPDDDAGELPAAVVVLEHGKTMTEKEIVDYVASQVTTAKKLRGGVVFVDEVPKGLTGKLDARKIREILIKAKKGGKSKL
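Biochemical qHTS of compounds, final roughly 60 µM downward over six points, against 10 nM purified firefly luciferase using Km concentrations of substrates (10 uM D-luciferin, 10 uM ATP) in Tris acetate pH 7.5 buffer; luminescence output.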
Rab9 prom act – activators of Rab9 promoter | Potency, µM (highest dose often 9.22 µM), for the others: at the top dose activation, negative = inhibition, most hits filed as activators | AID 485297 | Huh7 Rab9 promoter-luciferase reporter, luminescence, 24 h | hit rate 2.8% among 320,000; further: % of control where 0% means no effect; nearly all actives have a fitted effect of over 60% in size
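Promoter activation is measured as luciferase luminescence in Huh7 cells stably transfected with a Rab9 promoter–luciferase construct, following 24 h compound exposure at 37 °C and 10 min reagent incubation at ambient temperature.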
SMN2 splice up – SMN2 splice variant enhancement; HEK293 SMN2-luciferase splicing reporter, luminescence, 30-36 h; Potency, µM (titrated, usually from 46.1 µM), for inactives: at the highest dose activity change, positive = activation, most hits filed as activators; hit rate 2.8% among 210,000; further: % of control where 0% means no effect; nearly all actives have a fitted effect of over 55% in size
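HEK293 cells carry an SMN2 minigene-luciferase reporter in which exon 7 inclusion puts luciferase in frame. Cells were seeded at 2000 cells/well, attached for 10-12 hours, then exposed to compounds for 30-36 hours at 37C before ONE-Glo luminescence.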
NPC1 promoter act – activators of NPC1 promoter | Huh7 NPC1 promoter luciferase reporter, 24 h | Potency, µM (titrated, usually from 9.22 µM), inactives show at the top dose activation, hits mostly activators | hit rate 2.4% among 320,000; further: % of control where 0% means no effect; nearly all actives have a fitted effect of over 60% in size
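Huh7 reporter cells (NPC1 promoter driving luciferase) are dosed with compound for 24 h at 37 °C, 5% CO2; luciferase detection reagent is then added and luminescence measured after 10 min at ambient temperature.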
ELG1 genotox – induces genotoxicity in HEK293T cells with luciferase-tagged ELG1; hit rate 1.3% among 330,000; HEK293T ELG1-luciferase reporter, luminescence, 16 h; Potency, µM (doses to about 46 µM), inactives show top-dose activity change, positive = activation, usual class: activators; further: % of control where 0% means no effect; nearly all actives have a fitted effect of over 60% in size
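16 hr compound incubation (37 °C, 5% CO2) of HEK293T cells carrying luciferase-tagged ELG1; luciferase then measured by ONE-Glo luminescence after 30 min at RT.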
Numbers without * were called inactive; ? = inconclusive; . = not tested or not shown; [ ] = dose if it differs, or a comment. Compounds with a hit are over-represented: about 7.4% of the library has one in this group of screens. The call rests on the fitted dose curve; in most records, active means well fitted curve in the direction sought with a large enough effect; inconclusive means small, poorly fitted or top-dose-only effect, or another doubt; inactive means no such curve, though single readings can be large; an effect the other way counts as inactive or inconclusive. Potency means the concentration at half of the fitted maximal effect.

SMILES	FLuc counter	Rab9 prom act	SMN2 splice up	NPC1 promoter act	ELG1 genotox
O=S(=O)(NCCc1ccccc1)c1ccc(N2CCCCS2(=O)=O)cc1	-5%	.	.	.	.
Cc1cc(C(=O)COC(=O)c2ccccc2NCCO)c(C)n1CC1CCCO1 (stereo not given)	1.5µM*	?	.	?	?
c1ccc(CN=C2NN=C(c3ccccc3)CS2)cc1	19µM*	4.5µM*	?	?	6%
NC(=O)c1ccccc1NS(=O)(=O)c1cccs1	4%	-2%	.	-1%	-1%
O=C(COc1ccc(Cl)cc1Cl)NNC(=O)c1cccnc1	5.4µM*	9%	.	5%	15%
Cc1cccc(C(=O)n2nc(-c3cccnc3)nc2NCc2ccccc2)c1	-8%	.	16%	.	.
CC(=O)Oc1ccc(C(=O)N2c3ccccc3NC(=O)C2C)cc1 (stereo not given)	-3%	1%	.	-4%	0%
NS(=O)(=O)c1ccc(N=NN2CCCCC2)cc1	17µM*	?	.	?	11%
COc1ccc(C2CC(c3ccccc3)=NN2c2ccc(S(N)(=O)=O)cc2)cc1 (stereo not given)	9.5µM*	1%	.	-4%	-2%
COc1ccc(-n2c(=O)c3c(c4cc(OC)ccc4n3C)n(Cc3ccc(F)cc3Cl)c2=O)cc1	-3%	.	.	.	.
CCc1ccc(NC(=O)N2CCC(c3ccccc3)C2)cc1 (stereo not given)	6.7µM*	0.89µM*	25µM*	1.1µM*	?
O=C(OCC(=O)N1CCN(c2ccccc2)CC1)c1ccccc1NCCO	-7%	?	.	28%	10%
O=C(NCc1ccc2c(c1)OCO2)c1ccc(NC(=O)C2CCCO2)cc1 (stereo not given)	-4%	-5%	19%	-3%	1%
Cc1cc(C(=O)CN2C(=O)NC(CC(C)C)C2=O)c(C)n1-c1ccccc1F (stereo not given)	13µM*	1.1µM*	25%	2.2µM*	?
Cc1nn(Cc2ccccc2)c(Cl)c1/C=C1\NC(=S)NC1=O	-9%	-5%	-14%	-5%	12%
CC1CCN(c2ccc(-c3ccc(NC(=O)C(F)(F)F)cc3)nn2)CC1	?	0.5µM*	.	0.13µM*	0.73µM*
CCC(NC(=O)Nc1cccc(C)c1)c1c(-n2cccc2)sc2c1CCN(C)C2 (stereo not given)	-1%	.	.	.	.
COc1ccc2c(c1)c(=O)c(S(=O)(=O)c1ccccc1)cn2CC(=O)Nc1ccc(C)c(Cl)c1	0%	.	13%	.	.
CC(NC(=O)CCCN1C(=O)CCn2nc(-c3cn(C)c4ccccc34)cc21)c1ccccc1 (stereo not given)	-2%	.	.	.	.
Cc1nnc(SCc2nc3ccccc3s2)n1-c1ccccc1	15µM*	22%	?	19%	?
CCn1cnc2cc(NCc3ccc(Br)cc3)ccc21	13µM*	0.71µM*	.	3.5µM*	?
CC(C)c1ccc(-c2nnn(CC(=O)N3CCCCC3)n2)cc1	?	17%	.	16%	4%
Cn1ccc(C(=O)Nc2ccc3c(c2)OCCO3)n1	?	0.71µM*	.	0.89µM*	5.8µM*
COc1ccccc1-c1nc(-c2ccncc2)no1	6.7µM*	2µM*	13µM*	2µM*	?
CCN(CC)c1ccc(N=Cc2ccc(N(CC)CC)cc2O)cc1	-11%	-2%	24%	6%	-16%
SMILES	FLuc counter	Rab9 prom act	SMN2 splice up	NPC1 promoter act	ELG1 genotox
CCCCNC(=O)Nc1ccc(C2SCCS2)cc1	15µM*	?	.	?	?
O=C(Nc1nnc(-c2ccc3c(c2)CCCC3)o1)c1ccccc1	19µM*	-6%	-48%	4%	?
COc1ccccc1CNC(=O)C1COc2ccccc2O1 (stereo not given)	?	-6%	?	15%	18µM*
COc1ccccc1CNC(=O)c1ccc(N2CCCC2)c(NC(=O)NCc2ccccc2)c1	-1%	.	.	.	.
CCCC(=O)c1ccc(N2CCN(C(=O)OCC)CC2)c(F)c1	-12%	12%	-11%	0%	1%
O=C(Nc1nnc(-c2ccccc2)s1)c1ccccc1O	4.3µM*	2.5µM*	.	1.8µM*	2%
COc1ccc(-c2oc3cc(O)c(OC)c(O)c3c(=O)c2OC)cc1	19µM*	-1%	.	-20%	18%
COc1ccc(-c2c(C(F)(F)F)[nH]n3c(=O)cc(-c4ccccc4)nc23)cc1	19µM*	2%	.	-2%	-8%
Clc1ccc(/C=N/Nc2ncnc3nc[nH]c23)cc1	17µM*	?	.	?	16µM*
O=C(CN1CCN(Cc2ccc3c(c2)OCO3)CC1)Nc1ccc2[nH]c(=O)[nH]c2c1	.	.	.	.	8%
COC(=O)c1sc(NC(=S)NC(=O)c2ccc(F)cc2)nc1C	3%	?	-36%	27%	10%
Cc1nn2c(C)c(C(=O)NC(C)(C)C)cnc2c1-c1ccc(F)cc1	-13%	.	.	.	.
COc1ccc(C2C(C(=O)c3cccs3)=C(O)C(=O)N2Cc2cccnc2)cc1OC (stereo not given)	19µM*	?	.	?	?
Cc1ccc(NC(=O)Cn2cc(S(=O)(=O)N3CCCC3)c(S(=O)(=O)N3CCCC3)c2)cc1C	6%	.	.	.	.
O=C(Nc1cccc(Cl)c1)c1cc(-c2ccc3c(c2)OCCO3)on1	0.48µM*	.	.	.	.
CCCCC[C@H]1CN(Cc2ccccc2)C(=O)[C@@H]1CC(=O)NCc1ccccc1	1%	-3%	.	-5%	-6%
CC(OC(=O)c1nsc(Cl)c1Cl)C(=O)NCCc1ccccc1 (stereo not given)	0%	-2%	.	1%	0%
Cc1ccc(CNC(=O)c2ccc3c(c2)NC(=O)C(CS(=O)(=O)Cc2cccc(C)c2)N3)cc1 (stereo not given)	5%	.	.	.	.
NCCCC[C@@H](C(=O)NCCCCCCCCCCC(=O)N1CCNCC1)n1cc(CCCC(=O)O)nn1	-3%	-6%	.	9%	2%
COc1cccc(C(=O)Nc2cccc(NC(=O)c3cccs3)c2)c1	21µM*	0%	.	1%	-2%
Cc1nn(-c2nc3ccccc3[nH]2)c(N)c1-c1ccc(Cl)cc1	8.5µM*	3.5µM*	?	?	8%
CCOc1ccccc1NC(=O)c1ccccc1-c1nc(-c2ccccc2OC)no1	11µM*	6%	.	2%	-18%
C[C@@H]1CN([C@@H](C)CO)C(=O)Cc2cc(NS(=O)(=O)c3cn(C)cn3)ccc2O[C@@H]1CN(C)C(=O)Nc1ccccc1	.	.	.	.	3%
COc1ccc(C2c3[nH]c4ccccc4c3CCN2Cc2cccn2-c2ncccn2)cc1C (stereo not given)	-19%	-9%	.	8%	-5%
CCOc1ccc(C(=O)/C=C/c2ccc(SC)cc2)cc1	5.4µM*	-1%	-6%	1%	0%
CC(C)(C)OC(=O)N/N=C\C=C\c1ccc2c(c1)OCO2	7.6µM*	1.6µM*	-15%[1.84 µM]	4µM*	?
Cc1ccc(Nc2nc(N)nc(CSc3nccn3C)n2)c(C)c1	?	?	90%	?	15µM*
Cc1ccccc1-c1noc(-c2ccc(Cl)cc2)n1	1.1µM*	2.8µM*	11µM*	4µM*	?
